# Laboratory results as given in PubChem BioAssay (NCI).
# Where “and” joins values, the source holds several entries; their conditions need not be identical. Equal entries are not always repeated. This is part of a sample that, as a whole, favours compounds with a hit. Of some 83,000 tested, about 20% had one in any assay.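 Single-dose data. Exposure time 48 hours. Values below 10 considered active.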 Unmarked numbers belong to inactive results. Calls of active or inactive are those of the source.
# System: OVCAR-3 ovarian
# Experiment: NCI-60 one-dose screen, 48 h (100 = growth as untreated, 0 = no growth, -100 = all killed)
# Details: 10 µM unless noted
# Description: Growth inhibition of the OVCAR-3 human tumor cell line is measured as a screen for anti-cancer activity. Cells are grown in 96 well plates and exposed to the test compound for 48 hours. Compounds are tested at a single concentration, which is 10^-5 M for most compounds. The reported endpoint is percent growth (GI% or GIPRCNT), where numbers from 0 - 100% represent growth inhibition, and numbers from -100% - 0 represent cell death. For example, a value of 40 represents 60% growth inhibition. A value of 0 means no net growth occurred over the course of the experiment. A value of -40 indicates 40% of cells at the beginning of the experiment died by the end of the experiment. A value of -100 means all cells are dead at the end of the experiment.
# NCI-60 Human Tumor Cell Lines Screen was performed using the standard one-dose NCI protocol, which is described in more detail at https://dtp.cancer.gov/discovery_development/nci-60/default.htm.
# Compounds with GIPRCNT values below 10 were considered active. Activity score was based on GIPRCNT using the following formula: […]
# Score is 0 for GIPRCNT values of 100 or above, 50 for GIPRCNT values of 0, and 100 for GIPRCNT values of -100.
row,Compound,growth
1,CCOC(=O)C1=C(C(=O)c2ccccc2)C(c2cccc([N+](=O)[O-])c2)C(C(=O)c2ccccc2)=C(C(=O)OCC)N1,96.1%
2,O=C(c1ccc(O)c(Br)c1)c1ccc(O)c(Br)c1,114%
3,C[n+]1ccccc1C[n+]1ccccc1,123%
4,O=[N+]([O-])c1ccc2c(c1)Cc1ccccc1-2,103%
5,CCCCCCCCCCCC1=NCCCN1CCCC,104%
6,COc1cc(OC)c(/C=C/c2c3ccccc3cc[n+]2C)c(OC)c1,5.9% (active)
7,CC1(C)OC2C(COC(c3ccccc3)(c3ccccc3)c3ccccc3)OC(c3c[nH]c4c(N)ncnc34)C2O1 (stereo not given),53.8%
8,CCN(CC)c1ccc(/C=C\C(=O)c2ccc(NC(C)=O)cc2)cc1,104%
9,COC1=CC(=O)c2c(O)c3c(c(O)c2C1=O)CC(C)(O)OC3 (stereo not given),-0.531% (active)
10,CC12CCC(O)CC1=CCC1C2CCC2(C)C3=NN=CC3CC12 (stereo not given),116%
11,N#CC1c2ccccc2C=CN1C(=O)CCCl (stereo not given),91.4%
12,Cc1cc(Br)c2nsnc2c1[N+](=O)[O-],57%
13,NC(=S)N/N=C/c1ncccc1O,27.7%
14,N#CCc1cccc2ccccc12,120%
15,CCCCCCCCC(=O)OCCCC(CCC(CCC1CCCO1)OC(=O)CCCCCCCC)OC(=O)CCCCCCCC (stereo not given),110%
16,OC(c1cc(C23CC4CC(CC(C4)C2)C3)nc2c(Cl)cc(Cl)cc12)C1CCCCN1 (stereo not given),-89.9% (active)
17,CC1=CC(=NC(=O)CBr)C=C/C1=N\S(=O)(=O)c1ccccc1,8.58% (active)
18,O=C(CCl)N(c1ccccc1)c1ccccc1,109%
19,COc1ccc2c(c1)c(CC(=O)O)c(C)n2C(=O)c1ccc(Cl)cc1,125%
20,CCOC(=O)/C(=C\c1ccc2ccccc2c1)P(=O)(OCC)OCC,27.4%

row,Compound,growth
1,N#C/C(=N\Nc1ccc(Cl)cc1)C(=O)C1CC1,39.8%
2,CC(C)(C)c1ccc(O)c(-c2ccccc2)c1,111%
3,O=C(c1ccccc1)C(O)C(Br)(CBr)c1ccccc1 (stereo not given),89.7%
4,CC(C)=C1C=C2CC[C@@H]3[C@](C)(CCC[C@@]3(C)C(=O)O)[C@H]2CC1,98.9%
5,COc1cc2c(c(OC)c1OC)-c1ccc(NCc3ccccc3)c(=O)cc1[C@@H](NC(C)=O)CC2,-39.2% (active)
6,CC/C(=C(/CC)c1ccc(O)cc1)c1ccc(O)cc1,62.1%
7,CCCCCCCCCCCCCCCCCC[S+](C)CC (stereo not given),45.1%
8,CCOC(=O)c1[nH]c(C#N)c(C(=O)OCC)c1C,114%
9,OC(c1cc(-c2ccc(C(F)(F)F)cc2)nc(C(F)(F)F)c1)C1CCCCN1 (stereo not given),-70.3% (active) and -68.3% (active) and 8.69% (active)
10,CCCCCCCCCCCCN1C(C)=CS/C1=C\C=C\c1scc(C)[n+]1CCCCCCCCCCCC,31.9%
11,CCSc1nc2ccccc2o1,111%
12,CCC1C[N+]2=C(c3cc(OC)c(OC)cc3CC2)c2c1cc1n2CCc2cc(OC)c(OC)cc2-1 (stereo not given),10%
13,CN(C)c1ccc2cc3c(cc2c1)Oc1ccccc1N3.[Cl][Zn][Cl],17.6%
14,Cn1ccc(=Nc2ccc(NC(=O)c3ccc(N=c4ccn(C)c5ccc([N+](=O)[O-])cc45)cc3)cc2)cc1,79.5%
15,CCCC[n+]1c(/C=C\c2c(OC)cc(OC)cc2OC)ccc2ccccc21,-16.7% (active)
16,Oc1c(C(Nc2ccccc2)c2ccccc2)ccc2cccnc12 (stereo not given),24.3%
17,NC(CS/C(Cl)=C/Cl)C(=O)O (stereo not given),102%
18,C(=N\Nc1ccc2ccccc2n1)/c1ccccn1,44.7%
19,O=[N+]([O-])c1ccc(Oc2ccccc2Cl)c([N+](=O)[O-])c1,94.1%
20,CN(C)CC(C)(CN(C)C)C(=O)/C=C/c1c(Cl)cccc1Cl,-31.3% (active)
